This is an account of results in PubChem BioAssay AID1347142 (National Center for Advancing Translational Sciences (NCATS), 2019).

The structures appear in SMILES notation. Records with an inconclusive call do not appear. Calls of active or inactive are those of the source. Calls come from the whole dose curve; as a rule, active = well fitted inhibition curve with a large enough effect; inconclusive = small, poorly fitted or top-dose-only effect; inactive = no such curve, though single readings can be large or run the other way.
Note: nearly all actives have a fitted effect of over 80% in size.
Potency is the fitted concentration of half-maximal effect.

For the experiment, the target named is N-terminal Xaa-Pro-Lys N-methyltransferase 1 (Homo sapiens) (UniProt Q9BV86). The experiment in a line: qHTS Assay for Inhibitors of N-terminal methyltransferase 1 (NTMT1): ThioGlo3 Assay Confirmatory Screen, Round 1. The settings on record: NTMT1 SAHH-coupled ThioGlo3 fluorescence, 30 min; series mostly up to 56.8 µM. The procedure, abridged: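 Human NTMT1 at 125 nM was preincubated 1 min at room temperature with compounds at various concentrations or 1 uM RCC1-6 control. Substrate mix (100 uM SAM, 10 uM SAHH, 15 uM ThioGlo3) was added, and fluorescence (Ex 340/Em 450 nm) was read at start and after 30 min, normalized to background.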
Chain of N-terminal Xaa-Pro-Lys N-methyltransferase 1 (Homo sapiens) (Q9BV86 whole entry, looked up): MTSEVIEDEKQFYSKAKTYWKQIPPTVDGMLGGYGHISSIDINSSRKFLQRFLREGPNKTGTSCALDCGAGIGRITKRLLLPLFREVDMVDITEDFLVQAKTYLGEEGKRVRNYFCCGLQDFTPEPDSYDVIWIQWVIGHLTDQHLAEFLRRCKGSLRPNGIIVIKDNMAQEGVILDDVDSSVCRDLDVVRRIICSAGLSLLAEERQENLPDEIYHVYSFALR
Take `NC(=S)c1ccc[n+]([C@@H]2O[C@@H](COP(=O)([O-])OP(=O)(O)OC[C@H]3O[C@@H](n4cnc5c(N)ncnc54)[C@H](OP(=O)(O)O)[C@@H]3O)C(O)C2O)c1` (some centres not stated): the Potency result is “inactive”. The value for `COc1cc2c(NC3CCN(C(C)C)CC3)nc(N3CCCN(C4CCCCC4)CC3)nc2cc1OCCCN1CCCC1` was 24.1 µM (active); that for `Nc1nc(Cl)nc2c1ncn2[C@@H]1O[C@H](COP(=O)(O)OP(=O)(O)OP(=O)(O)O)C(O)[C@H]1O` (some centres not stated) was 21.5 µM (active); that for `COc1cc2nc(N3CCN(C)CC3)nc(NC3CCCC3)c2cc1OC` was 24.1 µM (active).

With `COc1cc2c(NC3CCN(C(C)C)CC3)nc(N3CCCN(C)CC3)nc2cc1OCCOCCN(C)C`, the Potency was 24.1 µM (active).

Regarding `COc1cc2c(NC3CCN(C(C)C)CC3)nc(N3CCCN(CC4CCCCC4)CC3)nc2cc1OCCCN1CCCCC1`, the Potency is 24.1 µM (active). In the case of `COc1cc2c(NC3CCN(C)CC3)nc(N3CCCN(C)CC3)nc2cc1OCCCN(C)C`, the Potency is 27.1 µM (active). Turning to `CSCC1OC(n2cnc3c(N)ncnc32)C(O)C1O` (configuration not stated), the Potency entry is “inactive”.

`CCN(CC)CCCOc1cc2nc(N3CCCN(C)CC3)nc(NC3CCN(C)CC3)c2cc1OC`: the Potency is 24.1 µM (active). In the case of `COc1cc2c(NC3CCN(C)CC3)nc(N3CCN(C)CC3)nc2cc1OCCOCCN(C)C` it was 21.5 µM (active); in that of `COc1cc2c(NC3CCN(C(C)C)CC3)nc(N3CCCN(C(C)C)CC3)nc2cc1OCCCN1CCCCC1`, 24.1 µM (active).

As to `CCC(CC)n1ccc2c(C(=O)NCc3c(C)cc(C)[nH]c3=O)cc(C#N)cc21`, the Potency is 15.2 µM (active).
